Measurements from ChEMBL document CHEMBL1201862, “PubChem BioAssay data set” (2004).
In all, about 51,000 sequences went through this assay and about 3,800 (7.5%) were called active. No stated cut-off is given here; in the data, active = GI50 up to about 1.1 µM and inactive = higher. Shown is part of a subset that was picked to be rich in actives. Measured potencies and affinities stand elsewhere.

Test system: A498

Row | Substance | GI50
1 | [Bis(aminomethyl)dimethylsilane]tetrachloroplatinum(IV), CHEMBL2146190 | 15.5 µM
2 | [Bis(aminomethyl)pentamethylenesilane]dichloropaltinum(II), CHEMBL2146202 | 0.279 µM
3 | mu-(1,7-nanodiamine-N,N')bis-(cis-aminedichloroplatimum (II)), CHEMBL2146215 | 66.5 µM
4 | [Bis(aminomethyl)tetramethylenesilane]dichloropaltinum(II), CHEMBL2146205 | 32.8 µM
5 | [Bis(aminomethyl)pentamethylenesilane]tetrachloropaltinum(IV), CHEMBL2146204 | 0.132 µM
6 | [Bis(aminomethyl)tetramethylenesilane]tetrachloropaltinum(IV), CHEMBL2146189 | 1.64 µM
7 | CISPLATIN, CHEMBL11359 | 8.24 µM
